Test results reported in PubChem BioAssay (NCI).
About 83,000 compounds went through this panel and 20% of them were active in at least one assay; those are over-represented in the sample as a whole.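 The test compound was applied at a single concentration to cells in 96-well plates for 48 hours, and percent growth was recorded.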 Unmarked numbers belong to inactive results. Activity calls are given as the source filed them. Rule for the calls: active = growth percent below 10; inactive = the rest.

system: TK-10 renal; test: NCI-60 one-dose screen, 48 h (100 = growth as untreated, 0 = no growth, -100 = all killed); settings: 10 µM unless noted

`COc1cc(/C=C/C(=O)N2CCN(C(=O)c3cc(OC)c(OC)c(OC)c3)CC2)ccc1OCCCOc1cc2c(cc1OC)C(=O)N1CCC[C@H]1C=N2` was tested, and the growth was 6.61% (active).
With `N#CSc1c[nH]c2ccc(/C=C/C(=O)/C=C(O)/C=C/c3ccc4[nH]cc(SC#N)c4c3)cc12` the growth was 8.11% (active).
In the case of `COc1ccc2c(O)c(/C=C3\N=Nc4ncccc43)oc2c1C[C@@H]1CCNC[C@H]1F`, the growth is reported as -2.3% (active).

First: O=S(O)c1cc(Cl)cc(Cl)c1OCc1ccccc1
Second: COc1ccccc1/C=C/C(=O)Nc1ccc(F)cc1
The growth of the first is lower: 101% for the first, 128% for the second.

Going from `CS(=O)(=O)c1ccc(-c2nc3ccccc3n2CC(=O)N/N=C/c2ccccc2)cc1` to `Cc1nc2ccccc2c(/C=C/c2ccc(F)cc2)c1C(=O)/C=C/c1ccccc1`, the growth falls from 103% to 23.2%.

Compared with `CCCn1c(=S)sc2c(NNC(C)=O)nc(C)nc21`, `CCCCn1c(NC(C)=O)c(S(=O)(=O)c2ccccc2)c2nc3ccccc3nc21` is higher in growth: 94.5% for the first, 99.7% for the second.

First: CC12OC(CC(O)C1O)n1c3ccccc3c3c4c(c5c6ccccc6n2c5c31)C(=O)N(CCN1CCCC1)C4=O (stereo not given)
Second: COc1c2c(cc3c1C(=O)N[C@@H]1[C@@H](O)[C@@H](O)[C@H](O)C[C@@H]31)OCCO2
The growth of the first is lower: 21.2% for the first, 95.7% for the second.

`C=C1CC[C@@H]2C(C)(C)[C@H](O)CC[C@@]2(C)[C@@H]1COc1ccc2ccc(=O)oc2c1` gave a growth of 96.3%.

system: ACHN renal; test: as above; settings: 10 µM unless noted

Going from `COc1ccc(-c2cn(Cc3cc4ccccc4s3)nn2)cc1OCCN1CCCCC1` to `c1ccc2cc(Cn3cc(CSc4nc5ccccc5s4)nn3)ccc2c1`, the growth rises from 89.4% to 99.3%.

First: COc1ccc(-c2nc3c(c(-c4ccc(Cl)cc4)nn3-c3ccccc3)c(-c3ccccc3)c2C#N)cc1
Second: N#Cc1c(-c2ccccc2)nc2c(c(-c3ccc(Cl)cc3)nn2-c2ccccc2)c1-c1ccc([N+](=O)[O-])cc1
The growth of the first is higher: 107% for the first, 97.5% for the second.

Compared with `COc1ccc2c(c1)CC[C@@H]1[C@@H]2CC[C@]2(C)C3C(=CC(COC(C)=O)C4C(=O)N(c5ccc(Cl)cc5)C(=O)C43)C[C@@H]12` (stereo not given in full), `C=C1C(=O)O[C@H]2[C@H]1CC/C(COC(=O)NCc1ccc(Cn3c(=O)sn(-c4ccccc4)c3=O)cc1)=C\CC[C@@]1(C)O[C@@H]21` is lower in growth: 95.8% for the first, 29.6% for the second.

First: Cc1ccc2c(c1)sc1nc(-c3c[nH]c4ccccc34)c(Nc3ccccc3)n12
Second: Cc1nc2ccccc2c(/C=C/c2ccc(F)cc2)c1C(=O)/C=C/c1ccccc1
The growth of the first is higher: 100% for the first, 11.6% for the second.

Going from `N=C(N)c1ccc(-c2ccc(-c3ccccc3)o2)o1` to `COc1cc(/C=N/NC(=O)c2ccc(-n3cc(-c4ccccc4)nn3)cc2)cc(OC)c1OC`, the growth rises from 38.5% to 70.7%.

Going from `CN1C(=O)N2CN3CCCN(C3)CN3C(=S)NC1C23` (stereo not given) to `COc1c2c(cc3c1C(=O)N[C@@H]1[C@@H](O)[C@@H](O)[C@H](O)C[C@@H]31)OCCO2`, the growth falls from 118% to 103%.

Going from `COc1ccc(Oc2ccc(/C=C/C(=O)c3cc4ccccc4oc3=O)cc2)cc1` to `COc1ccc(Oc2ccc(/C=C/C(=O)c3ccc(OC)c(OC)c3)cc2)cc1`, the growth rises from 91.3% to 92.5%.

Going from `O=[N+]([O-])c1c(O)c(Cl)cc(Cl)c1Cl` to `O=S(O)c1cc(Cl)cc(Cl)c1OCc1ccccc1`, the growth rises from 103% to 110%.

Compared with `Cc1oc(-c2ccc(Cl)cc2)nc1C1=NN(C(=O)c2ccncc2)C(c2ccccc2)C1` (stereo not given), `CS(=O)(=O)c1ccc(-c2nc3ccccc3n2CC(=O)N/N=C/c2ccccc2)cc1` is higher in growth: 92% for the first, 101% for the second.

Going from `CCCCn1c(NC(C)=O)c(S(=O)(=O)c2ccccc2)c2nc3ccccc3nc21` to `Cc1nc([P+](c2ccccc2)(c2ccccc2)c2ccccc2)c(N2CCCCC2)o1`, the growth falls from 106% to 87.6%.

Going from `COc1cc(O)c2c(=O)c3c(CC=C(C)C)cc(OC)c(O)c3oc2c1` to `Cc1nc2sc(C(=O)Nc3ccccn3)c(N)c2cc1C(C)O` (stereo not given), the growth rises from 50.3% to 89%.

Going from `c1cc(OCCN2CCCC2)ccc1CNc1ccc2nc(CCC3CCCCC3)[nH]c2c1` to `CC(C)c1ccc2c(c1)CC[C@H]1[C@](C)(C(=O)OCC#CCN3CCCC3)CCC[C@]21C`, the growth rises from 60.4% to 86.2%.

With `C=CN(C(=O)N1CCN(c2cc3c(cc2F)c(=O)c(C(=O)O)cn3C2CC2)CC1)c1nc(-c2ccc(Cl)cc2)cs1` the growth was 70.5%.

With `CSc1nc2ccc(C)cc2cc1/C=C1/C=C(c2ccccc2)NC1=O` the growth was -52.8% (active).
For `Clc1ccc(-c2cc(-c3ccccc3)nc(N3CCN(CCCNc4ccnc5cc(Cl)ccc45)CC3)n2)cc1`, the growth was 3.37% (active).
In the case of `COc1cc(/C=C/c2cc(/C=C/c3ccc(O)c(OC)c3)n(C(=O)Nc3ccc(Cl)cc3)n2)ccc1O`, the growth is reported as 9.29% (active).
`N#CSc1c[nH]c2ccc(/C=C/C(=O)/C=C(O)/C=C/c3ccc4[nH]cc(SC#N)c4c3)cc12` was tested, and the growth was 0.691% (active).
In the case of `CC12OC(CC(O)C1O)n1c3ccccc3c3c4c(c5c6ccccc6n2c5c31)C(=O)N(CCN1CCCC1)C4=O` (stereo not given), the growth is reported as -38.1% (active).
In the case of `COCC(=O)Oc1cc(-c2ccc(C)cc2C)c(OC(=O)COC)c(-c2ccc(C)cc2C)c1`, the growth is reported as -18% (active).
`O=C1C=C(SCCO)C(=O)c2ccccc21` was tested, and the growth was -74% (active).

Compound `Fc1cccc(-c2nc(-c3c[nH]c4ncccc34)cs2)c1` has a growth of 22% [100 µM].
